Laboratory results as given in PubChem BioAssay (NCI).
Values joined by “and” are separate entries in the source; they are usually repeats but may differ in a detail not shown here. Equal values may be shown once. About 79,000 compounds went through this panel and 15% of them were active in at least one assay; those are over-represented in the sample as a whole. A structure can be active in one record and inactive in another. Active and inactive are the calls of the source. Cut-off read from the data, not from the text of the source: active = growth inhibition above about 70%; inactive = the rest.

Legend:
[1] = NCI Yeast Anticancer Drug Screen. Data for the rad50 strain (AID 155);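 note: 0% = growth of vehicle-only cultures of the same strain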; details: S. cerevisiae rad50 strain growth inhibition, stronger effect = higher value
Procedure, shortened: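 Genetically altered yeast (DNA repair pathway); compound treatment; growth inhibition vs vehicle ctrl.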

[2] = NCI Yeast Anticancer Drug Screen. Data for the mec2-1 strain (AID 157); details: S. cerevisiae mec2-1 strain, stronger effect = higher value
Procedure, shortened: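 mec2-1 yeast strain, carrying an alteration in DNA damage repair or cell cycle control, was exposed to compounds; growth inhibition was measured relative to vehicle-treated controls.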

[3] = NCI Yeast Anticancer Drug Screen. Data for the sgs1 mgt1 strain (AID 161);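 note: 0% = growth of cultures given vehicle only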; details: S. cerevisiae sgs1 mgt1 strain, stronger effect = higher value
Procedure, shortened: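 Yeast cells carrying a defined DNA-repair defect were exposed to test compounds. Growth inhibition was measured relative to vehicle-treated controls.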

[4] = NCI Yeast Anticancer Drug Screen. Data for the cln2 rad14 strain (AID 165);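 note: 0% = growth equal to vehicle treated cultures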; details: S. cerevisiae cln2 rad14 strain, stronger effect = higher value
Procedure, shortened: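 Yeast carrying cln2 and rad14 alterations (cell cycle control and DNA damage repair) were exposed to compounds. Growth inhibition was measured against vehicle-treated controls.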

[5] = NCI Yeast Anticancer Drug Screen. Data for the bub3 strain (AID 167); details: S. cerevisiae bub3 mutant strain, stronger effect = higher value
Procedure, shortened: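 Yeast carrying a defined mutation is treated with each compound, and growth is compared with that of vehicle-exposed cells to give inhibition.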

[6] = NCI Yeast Anticancer Drug Screen. Data for the mlh1 rad18 strain (AID 175); details: S. cerevisiae mlh1 rad18 strain growth inhibition, stronger effect = higher value
Procedure, shortened: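 Growth inhibition of the yeast strain was measured after compound exposure and expressed relative to vehicle-treated controls. The strain carries defined defects in DNA damage repair.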

[7] = at 5.0 µM (retest, dose inferred, filed as 0.5)
[8] = at 50.0 µM (retest, dose inferred, filed as 5.0)

| SMILES | growth inhibition [1, 7] | growth inhibition [1, 8] | growth inhibition ([1]; at 50.0 µM) | growth inhibition [2, 7] | growth inhibition [2, 8] | growth inhibition ([2]; at 50.0 µM) | growth inhibition [3, 7] | growth inhibition [3, 8] | growth inhibition ([3]; at 50.0 µM) | growth inhibition [4, 7] | growth inhibition [4, 8] | growth inhibition ([4]; at 50.0 µM) | growth inhibition [5, 7] | growth inhibition [5, 8] | growth inhibition ([5]; at 50.0 µM) | growth inhibition [6, 7] | growth inhibition [6, 8] | growth inhibition ([6]; at 50.0 µM) |
| --- | --- | --- | --- | --- | --- | --- | --- | --- | --- | --- | --- | --- | --- | --- | --- | --- | --- | --- |
| COC(=O)C1=C(C)NC(=S)NC1c1ccc(N(CCCl)CCCl)cc1Cl (stereo not drawn) | 10% (inactive) | 94% (active) | 51.1% (inactive) | -28% (inactive) | 96% (active) | 86.7% (active) | 1% (inactive) | 95% (active) | 86.2% (active) | -8% (inactive) | 92% (active) | 61.9% (inactive) | 81% (active) | 97% (active) | 96.5% (active) | 13% (inactive) | 94% (active) | 91.3% (active) |
| COc1cc(Br)cc(/C=C(\C)[N+](=O)[O-])c1O | 11% (inactive) | 96% (active) | 99.5% (active) | 7% (inactive) | 95% (active) | 99.8% (active) | 18% (inactive) | 97% (active) | 99.8% (active) | -5% (inactive) | 94% (active) | 99.5% (active) | -1% (inactive) | 97% (active) | 99.7% (active) | 9% (inactive) | 97% (active) | 99.7% (active) |
| Clc1ccc(CCN2CCOCC2)c(Cl)c1 | 4% (inactive) | 27% (inactive) | 62.9% (inactive) | 0% (inactive) | 16% (inactive) | 34.1% (inactive) | 0% (inactive) | 42% (inactive) | 54.4% (inactive) | 31% (inactive) | 30% (inactive) | 58.5% (inactive) | 23% (inactive) | 54% (inactive) | 34.5% (inactive) | 5% (inactive) | 55% (inactive) | 64.9% (inactive) |
| COC12C(COC(C)=O)C3=C(C(=O)C(C)=C(N4CCCCC4)C3=O)N1CC1NC12 (stereo not drawn) | 93% (active) | 97% (active) | 89.5% (active) | 96% (active) | 95% (active) | 91.7% (active) | 79% (active) | 97% (active) | 90.5% (active) | 93% (active) | 97% (active) | 86.6% (active) | 67% (inactive) | 96% (active) | 88% (active) | 98% (active) | 97% (active) | 90% (active) |
| CC#N.FC(F)(F)C#CC(F)(F)F.FC(F)(F)C#CC(F)(F)F.FC(F)(F)C#CC(F)(F)F.[W] | 90% (active) | 99% (active) | 99.4% (active) | 83% (active) | 99% (active) | 99.5% (active) | 90% (active) | 99% (active) | 99.7% (active) | 85% (active) | 99% (active) | 99.2% (active) | 94% (active) | 99% (active) | 99.6% (active) | 95% (active) | 99% (active) | 99.3% (active) |
| Cc1ccc(C(=O)CCl)o1 | -114% (inactive) | 97% (active) | 98.7% (active) | -29% (inactive) | 98% (active) | 99.7% (active) | -46% (inactive) | 94% (active) | 76% (active) | -54% (inactive) | 77% (active) | 71.4% (active) | -34% (inactive) | 98% (active) | 99.2% (active) | -96% (inactive) | 95% (active) | 98.5% (active) |
| CC(=O)Nc1ccccc1[As](O[As](c1ccccc1)c1ccccc1NC(C)=O)c1ccccc1 (stereo not drawn) | 39% (inactive) | 99% (active) | 99.5% (active) | 24% (inactive) | 100% (active) | 99.6% (active) | 66% (inactive) | 100% (active) | 99.5% (active) | 37% (inactive) | 99% (active) | 99.4% (active) | 11% (inactive) | 100% (active) | 99.5% (active) | 53% (inactive) | 99% (active) | 99.5% (active) |
| O=[N+]([O-])[O][Tl]([c]1ccccc1)[c]1ccccc1 | -4% (inactive) | 41% (inactive) | 15.3% (inactive) | -4% (inactive) | 54% (inactive) | 21.4% (inactive) | -4% (inactive) | 56% (inactive) | 49.5% (inactive) | -4% (inactive) | 57% (inactive) | 20.4% (inactive) | -3% (inactive) | 75% (active) | 51.8% (inactive) | -3% (inactive) | 41% (inactive) | 8.3% (inactive) |
| COc1cccc2c1cc([N+](=O)[O-])c1c(C(=O)O)cc3c(c12)OCO3 | 35% (inactive) and 54% (inactive) | 95% (active) and 94% (active) | 87.8% (active) and 91% (active) | 4% (inactive) and 39% (inactive) | 83% (active) and 93% (active) | 85.7% (active) and 91.7% (active) | 22% (inactive) and 61% (inactive) | 94% (active) and 95% (active) | 88.3% (active) and 88.7% (active) | -11% (inactive) and 19% (inactive) | 62% (inactive) and 84% (active) | 84.4% (active) and 86.8% (active) | 18% (inactive) and 49% (inactive) | 78% (active) and 93% (active) | 89.8% (active) and 90.5% (active) | 25% (inactive) and 71% (active) | 90% (active) and 95% (active) | 88.7% (active) and 79.7% (active) |
| CCC[CH2][Sn][Cl] | 99% (active) | 98% (active) | 98.2% (active) | 100% (active) | 98% (active) | 98.7% (active) | 99% (active) | 99% (active) | 98.8% (active) | 99% (active) | 98% (active) | 97.7% (active) | 99% (active) | 97% (active) | 98.1% (active) | 99% (active) | 98% (active) | 97.4% (active) |
| Cc1ccc2ccccc2c1NC1=NCCO1 | 24% (inactive) | 45% (inactive) | -15.6% (inactive) | 25% (inactive) | 20% (inactive) | -10.9% (inactive) | 21% (inactive) | 11% (inactive) | -5.65% (inactive) | 17% (inactive) | 26% (inactive) | 17% (inactive) | 18% (inactive) | 6% (inactive) | 11.8% (inactive) | 30% (inactive) | 17% (inactive) | -10.1% (inactive) |
| C[C@]12CC[C@H]3[C@@H](CCC4=CC(=O)CC[C@@H]43)[C@@H]1CC[C@@H]2OC1(O)C(=O)c2ccccc2C1=O | -7% (inactive) | 47% (inactive) | 65.2% (inactive) | -6% (inactive) | 21% (inactive) | 27.4% (inactive) | -2% (inactive) | 59% (inactive) | 74.8% (active) | -16% (inactive) | 22% (inactive) | 20.5% (inactive) | -8% (inactive) | 44% (inactive) | 69.9% (inactive) | 11% (inactive) | 44% (inactive) | 61.7% (inactive) |
| C(CCC[Te][Te]CCCCCCOC1CCCCO1)CCOC1CCCCO1 (stereo not drawn) | 6% (inactive) | 39% (inactive) | 84.5% (active) | 3% (inactive) | 17% (inactive) | 48.5% (inactive) | 7% (inactive) | 19% (inactive) | 67.7% (inactive) | 3% (inactive) | 29% (inactive) | 62.4% (inactive) | 0% (inactive) | 30% (inactive) | 68.7% (inactive) | 2% (inactive) | 30% (inactive) | 90% (active) |
| CCC[CH2][Sn]([CH2]CCC)([S]C#N)[S]C#N | 95% (active) | 97% (active) | 89.3% (active) | 96% (active) | 97% (active) | 91% (active) | 93% (active) | 97% (active) | 90.5% (active) | 93% (active) | 97% (active) | 86% (active) | 96% (active) | 96% (active) | 89.1% (active) | 97% (active) | 97% (active) | 88% (active) |
| CC(C)(C)C1=CC(=C/C=C/c2cc(C(C)(C)C)[o+]c(C(C)(C)C)c2)C=C(C(C)(C)C)O1 | 99% (active) | 93% (active) | 67.3% (inactive) | 99% (active) | 96% (active) | 95.6% (active) | 99% (active) | 94% (active) | 52.5% (inactive) | 99% (active) | 94% (active) | 96% (active) | 99% (active) | 94% (active) | 94.3% (active) | 99% (active) | 95% (active) | 37.5% (inactive) |
| NC(N)=N/N=C1\C(=O)N(c2ccc(Cl)cc2)C(=O)C1C(=O)Nc1ccc(Cl)cc1 (stereo not drawn) | 1% (inactive) | -2% (inactive) | 54.6% (inactive) | 14% (inactive) | 17% (inactive) | 46.1% (inactive) | 5% (inactive) | 11% (inactive) | 76.1% (active) | 0% (inactive) | -3% (inactive) | -8.8% (inactive) | 8% (inactive) | 19% (inactive) | -7.75% (inactive) | 2% (inactive) | -14% (inactive) | 83.1% (active) |
